Results on 12 compounds are retold here after PubChem BioAssay.

The nature of test [1]: E. coli DRC41 culture turbidity changes, primary screen, E. coli filamentation inducer project, strain DRC41, OD650, 48 h (AID 1152).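 Note: E. coli MC1000 strain DRC41 lacking acrAB efflux pump and sulA.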 The settings on record: E. coli DRC41 (acrAB sulA), higher = more signal, called active from +8 up or from −8 down.
The nature of test [2]: small-molecule binders of probe aLefty1, primary screen, biochemical, small-molecule microarray, 635/667 nm fluorescence (AID 1153).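 Note: score merges spot fluorescence with signal-to-noise ratio from the scanned slide images.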 As to conditions: higher = more signal.
Test [3] can be described thus: PSAC antagonists in infected red cells, primary screen, cell-based, P. falciparum Indochina, OD700, 1 h (AID 1154). As to conditions: P. falciparum Indochina infected RBC osmotic lysis, higher = more signal, called active from +8 up or from −8 down.
A short description of test [4]: PSAC antagonists in infected red cells, primary screen, cell-based, P. falciparum Indochina, OD700, 2 h (AID 1155).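 Note: lysis reports solute entry through the parasite surface anion channel PSAC; channel blockers reduce lysis of infected cells.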 As to conditions: P. falciparum Indochina infected erythrocytes, osmotic lysis OD700; higher = more signal, called active from +8 up or from −8 down.
Test [5] in a line: osmotic lysis modulators in infected erythrocytes, primary screen, PSAC antagonist project, cell-based, P. falciparum Indochina, OD700, 3 h (AID 1156). The settings on record: higher = more signal, called active from +8 up or from −8 down.
Test [6] can be described thus: PSAC antagonists in infected red cells, primary screen, cell-based, P. falciparum Indochina, OD700, 18 h (AID 1157). The settings on record: P. falciparum Indochina infected erythrocytes, osmotic lysis OD700, 18 h; higher = more signal, called active from +8 up or from −8 down.
Test [7] is described as follows: modulators of S6 phosphorylation in cells, primary screen, cell-based, A549, cytoblot, luminescence, serum-stimulated (AID 1158).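 Note: serum-stimulated A549 lung adenocarcinoma cells; signal is phosphorylated S6 detected by cytoblot immunostaining with HRP secondary.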 As to conditions: A549 phospho-S6 cytoblot, 5 h, higher = more signal.
Test [8] concerns the target NADPH oxidase 2 (Homo sapiens) (UniProt P04839). Nature of the test: NOX2-dependent H2O2 signal modulators, primary screen, NOX inhibitor project, cell-based, HEK293-NOX2, PMA-stimulated, Amplex Red fluorescence (AID 1159). Note: test concentration not given here. The settings on record: 45 min, higher = more signal, called active from +8 up or from −8 down.
For test [9], the target named is NADPH oxidase 4 (Homo sapiens) (UniProt Q9NPH5). Put plainly: NOX4-dependent H2O2 signal modulators, primary screen, NOX inhibitor project, cell-based, HEK293-NOX4, tetracycline-induced, Amplex Red fluorescence (AID 1160). The settings on record: 45 min, higher = more signal, called active from +8 up or from −8 down.
Sequence of NADPH oxidase 4 (Homo sapiens) (Q9NPH5 whole entry, looked up): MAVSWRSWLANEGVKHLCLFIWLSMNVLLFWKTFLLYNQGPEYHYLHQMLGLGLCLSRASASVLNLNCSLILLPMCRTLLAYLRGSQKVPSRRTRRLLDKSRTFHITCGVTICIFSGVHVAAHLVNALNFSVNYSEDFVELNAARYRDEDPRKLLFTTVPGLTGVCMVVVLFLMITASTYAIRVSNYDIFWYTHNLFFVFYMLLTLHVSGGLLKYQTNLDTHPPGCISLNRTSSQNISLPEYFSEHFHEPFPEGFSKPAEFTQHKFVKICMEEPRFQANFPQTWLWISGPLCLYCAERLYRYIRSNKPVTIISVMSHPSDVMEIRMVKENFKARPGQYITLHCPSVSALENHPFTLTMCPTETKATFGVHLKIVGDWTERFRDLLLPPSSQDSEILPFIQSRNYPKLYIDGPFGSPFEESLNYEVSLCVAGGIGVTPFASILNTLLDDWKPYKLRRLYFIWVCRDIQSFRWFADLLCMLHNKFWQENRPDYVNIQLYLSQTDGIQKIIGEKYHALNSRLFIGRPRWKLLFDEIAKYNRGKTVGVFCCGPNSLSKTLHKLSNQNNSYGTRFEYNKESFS
Test [10] addresses NADPH oxidase 5 (Homo sapiens) (UniProt Q96PH1). Nature of the test: NOX5-dependent H2O2 signal modulators, primary screen, NOX inhibitor project, cell-based, HEK293-NOX5, Amplex Red fluorescence (AID 1161). As to conditions: HEK293-NOX5, ionomycin, 45 min, higher = more signal.

Calls of active or inactive are those of the source.

Sequence of NADPH oxidase 2 (Homo sapiens) (P04839 whole entry, looked up): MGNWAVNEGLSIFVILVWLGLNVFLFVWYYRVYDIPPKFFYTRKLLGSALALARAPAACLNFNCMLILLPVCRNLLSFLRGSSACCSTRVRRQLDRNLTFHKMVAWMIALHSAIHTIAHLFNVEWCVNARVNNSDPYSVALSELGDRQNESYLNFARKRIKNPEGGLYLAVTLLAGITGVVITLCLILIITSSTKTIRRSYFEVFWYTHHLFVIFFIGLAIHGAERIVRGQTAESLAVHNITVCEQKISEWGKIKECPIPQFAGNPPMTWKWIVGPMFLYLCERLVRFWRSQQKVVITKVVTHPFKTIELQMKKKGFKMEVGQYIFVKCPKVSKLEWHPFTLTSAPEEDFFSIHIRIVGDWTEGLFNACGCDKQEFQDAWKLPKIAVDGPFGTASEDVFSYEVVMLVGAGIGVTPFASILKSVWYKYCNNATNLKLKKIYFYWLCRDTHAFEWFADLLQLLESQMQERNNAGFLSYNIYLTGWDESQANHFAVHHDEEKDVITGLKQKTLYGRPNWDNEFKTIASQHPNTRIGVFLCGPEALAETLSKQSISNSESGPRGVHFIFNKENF
Sequence of NADPH oxidase 5 (Homo sapiens) (Q96PH1 whole entry, looked up): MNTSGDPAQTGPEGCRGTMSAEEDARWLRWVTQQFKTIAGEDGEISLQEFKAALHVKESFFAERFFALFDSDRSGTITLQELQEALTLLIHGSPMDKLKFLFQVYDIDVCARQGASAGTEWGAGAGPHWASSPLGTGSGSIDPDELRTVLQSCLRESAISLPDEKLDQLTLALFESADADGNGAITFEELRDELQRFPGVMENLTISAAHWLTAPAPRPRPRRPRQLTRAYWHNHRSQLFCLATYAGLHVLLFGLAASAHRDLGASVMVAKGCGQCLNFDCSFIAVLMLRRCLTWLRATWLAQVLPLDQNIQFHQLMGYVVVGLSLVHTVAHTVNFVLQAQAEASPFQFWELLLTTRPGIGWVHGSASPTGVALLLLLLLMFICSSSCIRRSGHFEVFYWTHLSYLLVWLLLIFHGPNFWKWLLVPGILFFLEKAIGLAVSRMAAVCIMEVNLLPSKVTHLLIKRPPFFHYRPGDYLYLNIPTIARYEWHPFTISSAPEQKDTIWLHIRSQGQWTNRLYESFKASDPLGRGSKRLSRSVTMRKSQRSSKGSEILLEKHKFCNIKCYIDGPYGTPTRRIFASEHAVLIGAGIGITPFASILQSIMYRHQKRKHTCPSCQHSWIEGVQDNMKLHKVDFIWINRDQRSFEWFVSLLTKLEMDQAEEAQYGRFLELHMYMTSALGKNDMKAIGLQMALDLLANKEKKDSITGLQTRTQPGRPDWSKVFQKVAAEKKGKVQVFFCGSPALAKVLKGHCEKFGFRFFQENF

Turning to `[N-]=[N+]=NCc1ccccc1C[C@@]1(C(=O)O)N=C(c2ccc(OCCCO)cc2)O[C@@H]1c1ccccc1N=[N+]=[N-]`, the z-score in test [1] is 0.051 (inactive); in [3] it was 30.3 (active); in test [4], 24.4 (active); in [5], 1.44 (inactive); in test [6], 5.12 (inactive); in test [7] it was -0.272. The figures for the z-score in test [8], in [9] and in [10] were -0.0613 (inactive), 1.21 (inactive) and 0.819, respectively. The composite z-score in test [2] stood at 0.337.

Turning to `CCCNC(=O)[C@@H]1c2ccccc2C(=O)N(Cc2cc(F)cc(C(F)(F)F)c2)[C@H]1c1ccc(CO)cc1`, the z-score is 1.86 (inactive) in [1]; 2.1 (inactive) in test [3]; -0.314 (inactive) in [4]; 0.064 (inactive) in [5]; -0.73 (inactive) in test [6]; 1.74 in test [7]. For the same compound, the z-score in test [8] is 1.2 (inactive); in [9], 0.609 (inactive); in test [10], 0.676. Moreover, the composite z-score in test [2] worked out at 0.251.

Consider `O=C1O[C@@H](c2ccccc2)[C@@H](c2ccccc2)N2[C@@H](c3ccc(O)cc3)[C@]3(C(=O)Nc4ccccc43)[C@@H](C(=O)N3CCN(c4ncccn4)CC3)[C@H]12`, for which the z-score was 3.11 (inactive) in test [1]; 2.76 (inactive) in test [3]; -0.363 (inactive) in test [4]; 0.541 (inactive) in test [5]; -1.54 (inactive) in test [6]; 2.51 in test [7]. Also, the figures for the z-score in test [8], in test [9] and in test [10] were 0.142 (inactive), -0.0244 (inactive) and 1.51, respectively. The compound further yielded a composite z-score in [2] of -0.263.

For the compound `C[N+](C)(C)CCCCNC(=O)[C@@H]1C[C@@H]2C(=O)N3CCC[C@H]3C(=O)N2[C@@H]1c1cccc(OCCO)c1`, the z-score is 1.25 (inactive) in test [1]; 2.9 (inactive) in test [3]; -0.732 (inactive) in test [4]; -2.56 (inactive) in [5]; -2.13 (inactive) in [6]; 0.326 in test [7]. The z-score in [8] was -1.42 (inactive); in test [9], -0.183 (inactive); in test [10], -0.87. Moreover, the composite z-score in test [2] came to 0.14.

Consider `C=CC[C@]1(C(=O)NCC(O)CO)N=C(c2ccc(OCCCO)cc2)O[C@H]1c1ccccc1` (stereo not given in full), for which the z-score was 1.46 (inactive) in test [1]; 6.95 (inactive) in test [3]; 0.741 (inactive) in test [4]; 1.55 (inactive) in test [5]; 0.618 (inactive) in test [6]; 0.672 in [7]. Also, the z-score in test [8] is 1.22 (inactive); in test [9], 0.542 (inactive); in test [10], 0.195. Also, the composite z-score in test [2] was -0.179.

For the compound `C=CCNC(=O)[C@H]1[C@@H]2C(=O)O[C@@H](c3ccccc3)[C@@H](c3ccccc3)N2[C@@H](c2ccccc2OCCO)[C@]12C(=O)N(C(=O)OCCOC)c1ccc(C#CCNC(N)=O)cc12`, the z-score in test [1] was 1.8 (inactive); in [3] it was 2.13 (inactive); in [4] it was -0.0443 (inactive); in test [5], 0.391 (inactive); in [6], -1.3 (inactive); in test [7], 1.78. The z-score in test [8] was 1.76 (inactive); in test [9], 1.35 (inactive); in test [10], -0.971. The compound also returned a composite z-score in test [2] of 0.178.

Take `O=C1C2C=CC(C(O)C#Cc3ccccc3)N(Nc3ccccc3)C2C(=O)N1c1ccccc1` (stereo not given): the z-score in test [1] was -0.559 (inactive); in test [3] it was 4.69 (inactive); in [4], 1.8 (inactive); in test [5], 0.537 (inactive); in test [6] it was 1.49 (inactive); in test [7], -0.964. The z-score in test [8] was -0.432 (inactive); in test [9] it was -4.44 (inactive); in test [10], -1.09. The compound further showed a composite z-score in test [2] of -0.025.

As to `CO[C@H]1COC(=O)[C@H](Cc2ccccc2)NC(=O)CC=C[C@@H](C)[C@H](OC)COC(=O)CC=C[C@@H]1C`, the z-score is 0.284 (inactive) in [1]; -0.144 (inactive) in test [3]; -1.22 (inactive) in test [4]; -1 (inactive) in test [5]; -1.27 (inactive) in [6]; 0.501 in test [7]. Further, the results for the z-score in test [8], in test [9] and in [10] were -3.05 (inactive), 0.103 (inactive) and 0.784, respectively. In [2], the composite z-score was -0.0241.

As for `CSCC[C@@H]1NC(=O)CC=C[C@@H](C)COC(=O)[C@H](CCSC)NC(=O)CC=C[C@@H](C)COC1=O`, the z-score in [1] is -0.77 (inactive); in [3] it was -0.138 (inactive); in test [4], -0.774 (inactive); in [5], -1.73 (inactive); in test [6] it was -1.85 (inactive); in test [7] it was 0.214. In addition, the z-score in test [8] was -1.26 (inactive); in test [9] it was 0.731 (inactive); in test [10] it was 1.5. In test [2], this compound returned a composite z-score of -0.0559.

For `COC(=O)c1c(CC[C@@H](CO)NC(=O)N[C@H](Cn2cc(-c3cncn3C)nn2)C(C)C)oc(C(C)=O)c1C(=O)OC`, the z-score in [1] is 2.49 (inactive); in test [3], 0.88 (inactive); in [4] it was -0.0063 (inactive); in [5], -0.181 (inactive); in test [6] it was -0.519 (inactive); in test [7], 2.93. Further, the figures for the z-score in test [8], in [9] and in test [10] were -1.33 (inactive), 0.591 (inactive) and -0.295, respectively. Moreover, in [2], the composite z-score was -0.148.

As for `COc1ccc([C@H]2C[C@H]3C(Br)=C[C@]2(OC)C(=O)[C@]32CO2)cc1`, the z-score was -0.882 (inactive) in test [1]; 0.262 (inactive) in test [3]; 0.0516 (inactive) in test [4]; -0.29 (inactive) in test [5]; -0.21 (inactive) in test [6]; -0.242 in test [7]. The z-score in test [8] was 0.0866 (inactive); in test [9], 0.295 (inactive); in [10] it was -0.292. The same compound came in with a composite z-score in [2] of -0.0536.

As to `COC(=O)c1ccc(C#CC(NP(=O)(c2ccccc2)c2ccccc2)c2ccccc2)cc1` (stereo not given), the z-score is -0.817 (inactive) in test [1]; 10.2 (active) in [3]; 1.16 (inactive) in test [4]; 1.04 (inactive) in test [5]; 0.936 (inactive) in test [6]; 0.806 in [7]. Besides, the z-score was 0.00908 (inactive) in test [8], -0.556 (inactive) in [9] and -4.46 in [10]. The compound further came in with a composite z-score in test [2] of 0.0312.
